TDP1 cell CPT = growth inhibition of DT40 Tdp1-/-;hTDP1 cells with camptothecin (screen for TDP1 inhibitors). chicken DT40 Tdp1-/-;hTDP1 cells + 20 nM CPT, ATP luminescence, 48 h. Potency, µM (titrated, usually from 46.2 µM), for inactives: at the highest dose activity change, negative = growth inhibition, usual class: inhibitors. actives 12% (n = 420,000). AID 686979; note: potency is the fitted concentration of half-maximal effect; nearly all actives have a fitted effect of over 55% in size
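Chicken DT40 Tdp1-/- cells complemented with human TDP1, 400 cells/well, exposed to compounds plus 20 nM camptothecin for at least 48 h at 37 C; viability read as ATP content by CellTiter-Glo luminescence.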
HT1080-NT tox = kills 2HG-producing HT-1080-NT fibrosarcoma cells. HT-1080-NT fibrosarcoma viability, CellTiter-Glo ATP luminescence, 48 h. Potency, µM (doses to about 46.1 µM), for the others: top-dose activity, negative = less viability, actives largely listed as cytotoxic. actives 1.6% (n = 360,000). AID 686970;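 note: NT is the 2HG producing partner of a matched IDH1 knockdown line; potency is the fitted concentration of half-maximal effect; 0% = DMSO-treated cells and -100% = media-only wells without cells; nearly all actives have a fitted effect of over 55% in size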
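A 48-hour cytotoxicity screen used HT-1080-NT cells plated 2 hours before compound delivery. ATP-based CellTiter-Glo luminescence measured viability, normalized to DMSO and no-cell controls.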
HT1080 IDH1KD tx = kills HT-1080 cells with IDH1 knockdown; HT-1080 IDH1 knockdown viability, ATP luminescence, 48 h; Potency, µM (series often up to 46.1 µM), for inactives: at the top dose activity, negative = toxicity, hits mostly cytotoxic; actives 2% (n = 360,000);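 note: potency is the fitted concentration of half-maximal effect; 0% = DMSO wells and -100% = cell-free medium wells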
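HT-1080-IDH1KD cells (IDH1 knocked down), 750/well in RPMI with 5% FBS, treated with compound 48 h at 37 degrees C. Viability by CellTiter-Glo luminescence, normalised to DMSO and no-cell wells; concentration-response curves classed.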
DT40 TDP1 no CPT = qHTS for Inhibitors of human tyrosyl-DNA phosphodiesterase 1 (TDP1): qHTS in cells in absence of CPT | DT40 Tdp1-/- hTDP1 cells, no CPT, ATP luminescence, 48 h | Potency, µM (highest dose often 46.2 µM), without a hit: at the top dose activity change, negative = growth inhibition, usual class: inhibitors | actives 15% (n = 420,000); note: potency is the fitted concentration of half-maximal effect; nearly all actives have a fitted effect of over 55% in size
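A cellular qHTS used chicken DT40 cells lacking endogenous Tdp1 but carrying stably transfected human TDP1. Compounds were applied without camptothecin, and cell growth kinetics were judged by ATP-dependent luminescence after ≥48 hr.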
IL-1B inflam inh = inhibitors of inflammasome signaling (IL-1 beta secretion). THP-1 LPS/ATP IL-1B secretion, AlphaLISA, 16 h; active compounds read low. activity change, % at 57.5 µM. actives 4.7% (n = 360,000); in the data active = activity change below about -50%; inconclusive = mostly about -30% to -49%
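THP-1 cells pretreated 1 hr with compounds (up to 57.5 uM final), then stimulated with LPS (250 ng/mL final) plus ATP (1.25 mM final); secreted IL-1B measured by AlphaLISA after 16 hr, decreased signal indicating inhibition.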
An asterisk follows results filed as active; ? = inconclusive; . = no result given; [ ] = remark or other dose. Shown are actives, neighbours in structure and some others; about 19% of the full set was active somewhere. Unless noted, calls come from the whole dose curve; as a rule, active = well fitted curve in the direction sought with a large enough effect; inconclusive = small, poorly fitted or top-dose-only effect, or another doubt; inactive = no such curve, though single readings can be large; an effect the other way counts as inactive or inconclusive. Unless noted, % is set by controls: 0 for no effect and ±100 for the full control effect.

SMILES | TDP1 cell CPT | HT1080-NT tox | HT1080 IDH1KD tx | DT40 TDP1 no CPT | IL-1B inflam inh
CSc1ncc(CO)n1Cc1ccccc1 | 17% | 2% | 14% | -2% | -13
O=C(NCCc1csc(-c2ccc(C(F)(F)F)cc2)n1)c1cccs1 | ? | 0% | -7% | 18µM* | -29
CC(=O)c1ccccc1-c1ccc2c(c1)CC(CNC(=O)Cc1c[nH]c3ccccc13)O2 (centres undefined) | 13%[9.04 µM] | . | . | -10% | .
CC(C)C[C@H](NC(=O)c1nc[nH]c1C(=O)NC1CCN(C(=O)OC(C)(C)C)CC1)C(=O)OCc1ccccc1 | ? | ? | -29% | ? | -79*
CC1CCN(CC2CCN(C(=O)NCc3ccccc3)CC2)CC1 | 7% | . | . | 10% | .
Cc1n[nH]c(C)c1N1C(=O)c2cccc3c(Br)ccc(c23)C1=O | ? | ? | ? | ? | -107*
O=C1N[C@H](Cc2ccccc2)COC(=O)[C@H](Cc2ccc(F)cc2)CC/C=C/C[C@@H]1CC(=O)N(CCO)Cc1ccccc1 | 10µM* | -20% | ? | ? | -55*
COC(=O)/C=c1/sc2nc3ccccc3n2c1=O | ? | 3% | 11% | ? | 10
COc1ccc(C2COc3c(ccc(O)c3OC)C2)c(OC)c1O (centres undefined) | ? | . | . | -29% | .
CC1CCCCN1CCCNC(=O)c1[nH]c2ccccc2c1Sc1ccc(Cl)cc1 (centres undefined) | 10µM* | . | . | 13µM* | .
CSc1ccccc1NC(=O)COC(=O)c1ccc(-n2nc(C)cc2C)cc1 | 3% | 0% | 7% | -5% | -1
CCOC(=O)c1c(NC(=O)CN2C(=O)NC(C)(c3ccc(OC(F)F)cc3)C2=O)sc(C)c1C (centres undefined) | 21µM* | ? | -29% | 16µM* | ?
CN(C)c1nc2ncn(Cc3ccccc3)c2c(=O)[nH]1 | -2% | 6% | 3% | 28% | 2
CCn1c(C(=O)N2CCCC(C(=O)NCCCc3ccccc3)C2)cc2sccc21 (centres undefined) | 21µM* | 5% | -1% | ? | ?
COc1cccc(NC(=S)N(Cc2ccc(Cl)cc2)Cc2ccc(C(=O)O)cc2)c1 | -7% | -1% | -5% | -7% | 0
Cc1ccc([N+](=O)[O-])cc1NC(=O)Nc1onc(C)c1C | -13% | -2% | 0% | ? | -14
COc1cc(OC)cc(-c2c(-c3cccs3)c3cc(-c4cc(OC)c(OC)c(OC)c4)ccc3n2C)c1 | ? | -2% | -7% | -52% | -17
C/C(CC(=O)N(C(C)C)C(C)C)=N\NC(=O)c1ccccc1Br | -17% | 45% | 26% | -2% | 9
CCCCCCC1CCC(C(=O)NC(C(=O)O)C(C)C)CC1 (centres undefined) | -29% | . | . | -29% | .
COc1ccc(C(NC(C)=O)c2cc(Cl)c3cccnc3c2O)cc1 (centres undefined) | 8.2µM* | ? | 12µM* | 8.2µM* | 256
Cc1csc(=O)n1CCC(=O)OCC(=O)Nc1ccc(C(N)=O)cc1 | -9% | 2% | -6% | 0% | 7
COc1ccc2nc(C)cc(NCc3ccc(F)cc3)c2c1 | ? | ? | 16µM* | 23µM* | -79*
CC(C)CCNS(=O)(=O)c1ccc(N2CCCCS2(=O)=O)cc1 | 12µM* | . | . | 9.2µM* | .
O=C(Nc1cc(N2CCCCC2)ncn1)c1ccc(F)cc1 | ? | 9% | 7% | ? | -7
COCc1ccc(C(=O)NCC2(N3CCCCC3)CCCCC2)cc1 | ? | ? | 21% | 23µM* | 6
Cc1ccc(S(=O)(=O)N2CCC(C(=O)N(C)C3CCS(=O)(=O)C3)CC2)cc1 (centres undefined) | 23µM* | 15% | 5% | ? | 24
O=C(NC1CCCC1)C(c1ccccc1)n1c(-c2ccc3c(c2)CCO3)nc2ccccc21 (centres undefined) | ? | ? | ? | ? | -16
COCCn1c(=N)c(S(=O)(=O)c2ccc(F)cc2)cc2c(=O)n3cccc(C)c3nc21 | ? | 4% | 8% | 8.2µM* | -2

Compound activity from PubChem.
